Bioassay records as filed in PubChem.
The list is not random: actives were taken first. Their share in the collection is about 3.9%.
GALK inhibitor – qHTS Assay for Inhibitors of Human Galactokinase (GALK); Purified GALK, Kinase-Glo residual ATP luminescence; Potency, µM (highest dose often 57.5 µM), without a hit: at the top dose activity change, negative = inhibition, most hits filed as inhibitors; 270,000 compounds, 0.007% hits; AID 1868, 2009; also: potency is read from the fitted curve at half-maximal effect; % is scaled to controls: 0 for no effect and ±100 for the full control effect
Target sequence (P51570 whole entry, looked up): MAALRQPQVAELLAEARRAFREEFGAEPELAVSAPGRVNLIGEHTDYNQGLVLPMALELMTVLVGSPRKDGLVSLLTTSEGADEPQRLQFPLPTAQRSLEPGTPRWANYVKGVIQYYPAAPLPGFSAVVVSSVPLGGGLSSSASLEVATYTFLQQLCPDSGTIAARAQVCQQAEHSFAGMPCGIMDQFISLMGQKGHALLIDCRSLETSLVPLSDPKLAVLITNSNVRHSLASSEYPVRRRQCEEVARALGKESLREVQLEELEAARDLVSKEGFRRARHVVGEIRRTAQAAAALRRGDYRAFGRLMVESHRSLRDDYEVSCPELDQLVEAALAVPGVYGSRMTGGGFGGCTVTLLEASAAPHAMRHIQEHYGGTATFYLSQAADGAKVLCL
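Compounds were pin-transferred into ATP buffer (35 uM final), then GALK plus galactose (5 nM, 100 uM final) was added. After 1 h at room temperature, Kinase-Glo Plus was added and luminescence read after 10 min.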
D1 agonist – Allosteric Agonists of the Human D1 Dopamine Receptor: qHTS. D(1A) dopamine receptor (Homo sapiens), P21728. HEK293 T-REx D1 cells, calcium flux, agonist mode. activation, % at 2 µM. 360,000 compounds, 1% hits. AID 504660, 2011; in the data active = activation above about 30%; also: 0% is about no effect
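Tetracycline-induced HEK293 TREx D1 cells, force-coupled to calcium signalling, were dye-loaded with a no-wash calcium kit. Compound was pin-added after a 10 s baseline. Fluorescence was read kinetically at 1 cycle/s for 180 s, with calcium rises flagged as agonism.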
USP2a inh – qHTS Assay for Inhibitors of Ubiquitin-specific Protease USP2a Using CHOP2 as the Reporter. AID 463254, 2010. USP2 core, Ub-CHOP2 coupled fluorogenic reporter, 485/531. Ubiquitin carboxyl-terminal hydrolase 2 (Homo sapiens), O75604. 330,000 compounds, 0.01% hits. Potency, µM (doses to about 38.3 µM), for the others: top-dose activity change, negative = inhibition, actives largely listed as inhibitors;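 also: potency is read from the fitted curve at half-maximal effect; plate controls were DMSO wells for no effect and full inhibition by NEM control for full effect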
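Cell-free coupled assay: 10nM USP2 core preincubated 30min RT with compound in Tris-HCl pH 8.0/CaCl2/CHAPS buffer, then 25nM Ub-CHOP2 and 25nM reporter substrate; fluorescence (Ex 485/Em 531) read after 60min RT, normalized to NEM inhibition, concentration-response curves fitted.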
D1 potentiator – Potentiators of Human D1 Dopamine Receptor: qHTS; D(1A) dopamine receptor (Homo sapiens), P21728; HEK293 TREx D1 cells, calcium flux, dopamine EC20 potentiation; potentiation, % at 10 µM; 360,000 compounds, 0.036% hits; in the data active = potentiation above about 30%; also: 0% is about no effect
D1 antagonist – Antagonist of Human D 1 Dopamine Receptor: qHTS | D(1A) dopamine receptor (Homo sapiens), P21728 | HEK293 TREx D1 cells, calcium flux, dopamine EC80; active compounds read low | activity change, negative = inhibition, % at 10 µM | 360,000 compounds, 3.2% hits | AID 504652, 2011; in the data active = activity change below about -30%; also: % is scaled to controls: 0 for no effect and ±100 for the full control effect
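Kinetic fluorescence of a calcium dye serves as the read-out. D1-expressing Hek293 Trex cells, induced overnight at 30 C, are exposed to compound for 180 s before an EC80 dopamine addition, then read 180 s further.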
Eya2 inh – qHTS Assay for Inhibitors of the Phosphatase Activity of Eya2; 330,000 compounds, 0.006% hits; AID 488837, 2010; recombinant Eya2, OMFP fluorescence dephosphorylation (OMFP is methylfluorescein phosphate); Protein phosphatase EYA2 (Homo sapiens), O00167; Potency, µM (doses to about 76.9 µM), without a hit: at the top dose activity, negative = inhibition, most hits filed as inhibitors; also: potency is read from the fitted curve at half-maximal effect; % is scaled to controls: 0 for no effect and ±100 for the full control effect
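Eya2 (0.2 uM) preincubated 10 min at ambient with compound, then OMFP substrate added at 50 uM; 10 min reaction in 50 mM HEPES pH 7.5, 50 mM NaCl, 5 uM MgCl2, 0.05% BSA, 1 mM DTT. Fluorescence read at Ex 485/Em 525 nm.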
Active calls of the source: *; · = not tested or not shown; ! = not confirmed by another sample. Unless noted, calls follow the shape of the dose curve; as a rule, active = well fitted inhibition curve with a large enough effect; inconclusive = small, poorly fitted or top-dose-only effect, or effect the other way; inactive = flat fitted curve, though single readings scatter.

SMILES	GALK inhibitor	D1 agonist	USP2a inh	D1 potentiator	D1 antagonist	Eya2 inh
N#Cc1c(N)nc2c3c(sc(=N)c2c1N)NC(=O)CC3c1ccccc1 (stereo not drawn)	1.7%	-0.8	-1.8%	-2.6	-34.6*	-17.0%
O=C(Nc1nc(-c2cc3ccccc3oc2=O)cs1)c1ccco1	-3.4%	-0.5	1.7%	-8.0	-63.7*	0.4%
Cc1ccccc1C(=O)Nc1ccc(CN2CCOCC2)cc1	1.3%	6.3	-0.2%	-5.7	-9.3	-20.2%
CCN(CC)CCNC(=O)c1ccc(Cn2c(=O)c3cccn3c3cccnc32)cc1	·	1.3	·	-1.8	-16.1	·
Cc1ccccc1OCC(=O)Nc1ccc2nc(SCC(=O)N3CCCC3)sc2c1	·	3.5	·	-1.6	-3.5	·
Cc1cccc(Nc2nnc(-c3ccc(C)c(S(=O)(=O)N4CCOCC4)c3)c3ccccc23)c1	·	-0.4	·	-1.7	-12.0	·
CN(CCC#N)C(=S)Nc1ccc(F)cc1	·	2.5	2.7%	-1.7	-30.5*	-3.9%
COc1ccc(CCNC(=S)Nc2cccc(C)c2C)cc1	2.2%	1.1	1.7%	-11.8	-31.2*	6.3%
CC(C)c1nc2oc3ccccc3c(=O)c2c(=O)n1-c1ccccc1	3.4%	53.9*	-0.9%	8.8	1.9	-1.2%
COc1cc(/C=C2\SC(=Nc3ccc(O)cc3)NC2=O)cc(OC)c1OC	·	0.7	-0.4%	0.4	2.9	-6.1%
CCOc1ccc(-c2cc(C(=O)NCCc3ccc(C)cc3)c3ccccc3n2)cc1	·	-0.7	·	2.5	-0.1	·
Cc1ccc(-n2ncc(C(=O)NCCN3CCCC3)c2C2CCN(C(=O)OC(C)(C)C)CC2)cc1	·	21.2	·	-5.7	-20.9	·
CCOc1ccc(CN2C(=O)c3ccccc3Sc3ccc(C(=O)NCCCN4CCOCC4)cc32)cc1	0.0%	30.2*!	-0.7%	-0.4	5.7	-7.3%
O=C(NCCc1ccccc1)c1ccc(Nc2nc3ccccc3n3nnnc23)cc1	·	3.5	·	7.7	3.6	·
C=CCn1c(SCc2cccc(C#N)c2)nnc1-c1ccccc1O	-2.3%	4.0	1.0%	8.8	1.8	-3.5%
Cc1cc(C(=O)N2CCCC(Nc3ccccc3)C2)c2ccc(F)cc2n1 (stereo not drawn)	-3.4%	1.0	-0.1%	-23.0	-33.3*	5.7%
COc1ccc(NC(=O)C2=C(C)Nc3nc(SCc4ccc(Cl)cc4)nn3C2c2cccc(OC)c2OC)cc1 (stereo not drawn)	·	4.4	·	1.1	4.8	·
Cc1ccc(Nc2cc(C)c3ccc(O)cc3n2)cc1C	·	32.5*	2.4%	-18.6	2.6	2.8%
COc1ccc(C(CCN2CCOCC2)c2c(OC)cc(OC)c3c(-c4ccccc4)cc(=O)oc23)cc1 (stereo not drawn)	·	·	-7.7%	·	·	-13.0%
CC(=O)NC(Cc1cccc(C)c1)C(=O)NC1CCN(S(=O)(=O)c2ccccc2)CC1 (stereo not drawn)	-0.1%	1.5	1.5%	-6.3	-35.6*	16.4%
COc1cc(/C=C2/SC(=Nc3ccc(O)cc3)NC2=O)cc(OC)c1O	-0.2%	47.2*	2.0%	-4.5	-5.4	-6.4%
CCOC(=O)c1sc(NC(=O)CSc2n[nH]c(-c3ccncc3)n2)c(C#N)c1C	-0.4%	15.3	3.0%	-3.5	·	-17.2%
O=C(COC(=O)C1CCN(c2ccc(C(F)(F)F)cn2)CC1)Nc1ccc(Cl)cn1	-3.7%	9.1	0.2%	-18.1	-58.9*	-2.8%
COc1ccc(CN(CCc2ccccc2)Cc2ccccc2)cc1OC	-4.8%	5.7	-2.4%	-4.5	-18.5	-6.0%
Cc1c(O)ccc(-c2[nH]ncc2-c2nc3ccccc3s2)c1O	-3.0%	6.5	2.2%	-9.9	-43.0*	3.3%
Fc1ccc(-c2ccc(CNCCSc3nnnn3-c3ccccc3)o2)cc1	·	34.2*	·	1.8	7.0	·
Cc1ccc(NC(=O)CSCC(=O)Nc2cc(C(F)(F)F)ccc2N2CCOCC2)cc1	·	0.8	3.0%	-2.4	-34.1*	11.4%
